Data published in the supplement of paper PMC11732987, “Enantioselective OTUD7B fragment discovery through chemoproteomics screening and high-throughput optimisation” (Communications Chemistry, 2025).

What was measured:
Test in all cases: log2 ratio of Biotin-Ahx-Ub-VS probe labelling (fragment/DMSO); higher = less target engagement (more negative = stronger competition), active = hit call of the paper (q ≤ 0.05, log2 ratio ≤ -1)
Conditions in all cases: compound concentration: 200 uM; treatment time: 3 h
USP42 = target: T1, USP42 (UniProt Q9H9J4)
T1 sequence (whole entry): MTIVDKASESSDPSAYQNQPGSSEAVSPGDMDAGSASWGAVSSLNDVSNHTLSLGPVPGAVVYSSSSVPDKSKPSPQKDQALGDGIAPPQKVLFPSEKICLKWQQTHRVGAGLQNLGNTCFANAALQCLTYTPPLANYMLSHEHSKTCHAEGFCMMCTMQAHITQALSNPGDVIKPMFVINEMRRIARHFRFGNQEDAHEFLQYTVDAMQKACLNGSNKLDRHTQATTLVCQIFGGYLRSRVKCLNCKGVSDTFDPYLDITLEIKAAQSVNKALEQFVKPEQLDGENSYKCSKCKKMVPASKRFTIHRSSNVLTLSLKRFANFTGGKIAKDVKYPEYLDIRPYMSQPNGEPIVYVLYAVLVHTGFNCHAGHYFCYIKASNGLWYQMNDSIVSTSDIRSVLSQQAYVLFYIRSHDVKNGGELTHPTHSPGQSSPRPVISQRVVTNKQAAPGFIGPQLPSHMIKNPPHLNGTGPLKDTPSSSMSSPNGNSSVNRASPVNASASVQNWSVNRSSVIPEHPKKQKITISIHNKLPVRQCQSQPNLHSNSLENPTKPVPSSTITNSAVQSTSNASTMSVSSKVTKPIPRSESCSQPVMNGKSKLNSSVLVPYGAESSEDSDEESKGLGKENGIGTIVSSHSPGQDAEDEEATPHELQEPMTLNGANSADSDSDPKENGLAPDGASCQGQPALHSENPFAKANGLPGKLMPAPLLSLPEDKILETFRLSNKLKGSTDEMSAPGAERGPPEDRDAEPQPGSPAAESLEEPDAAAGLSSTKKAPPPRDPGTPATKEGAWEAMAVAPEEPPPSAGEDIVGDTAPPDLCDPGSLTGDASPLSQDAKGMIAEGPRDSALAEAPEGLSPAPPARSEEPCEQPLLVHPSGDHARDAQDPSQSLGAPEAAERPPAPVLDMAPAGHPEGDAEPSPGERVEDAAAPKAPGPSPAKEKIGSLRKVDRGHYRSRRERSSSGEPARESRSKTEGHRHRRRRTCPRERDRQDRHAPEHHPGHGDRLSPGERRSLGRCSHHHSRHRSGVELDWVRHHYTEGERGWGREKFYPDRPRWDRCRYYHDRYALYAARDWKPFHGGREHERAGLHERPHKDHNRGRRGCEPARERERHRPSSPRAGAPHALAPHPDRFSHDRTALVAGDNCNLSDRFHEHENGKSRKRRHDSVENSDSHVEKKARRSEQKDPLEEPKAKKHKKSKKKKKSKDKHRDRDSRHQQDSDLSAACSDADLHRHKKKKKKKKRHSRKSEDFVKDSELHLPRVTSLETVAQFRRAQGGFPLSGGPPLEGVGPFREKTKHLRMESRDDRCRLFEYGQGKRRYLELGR
Method in brief: (§1)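 HEK293T lysate in Tris/CHAPS/IGEPAL buffer with protease inhibitors (495 µg per sample) was given fragment at 200 µM or vehicle for 3 h, in triplicate. It then received Biotin-Ahx-Ub-VS at 0.5 µM final for 1 h. Labelled DUBs were NeutrAvidin-enriched, digested with LysC and trypsin, and run by diaPASEF LC-MS/MS. Values are average log2 fragment/vehicle ratios by unpaired t-test on global-median-normalised Spectronaut quantities of proteins with ≥2 unique peptides.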

USP46 = USP46 (UniProt P62068)
Method in brief: as §1

USP47 = target: T2, USP47 (UniProt Q96K76)
T2 sequence (whole entry): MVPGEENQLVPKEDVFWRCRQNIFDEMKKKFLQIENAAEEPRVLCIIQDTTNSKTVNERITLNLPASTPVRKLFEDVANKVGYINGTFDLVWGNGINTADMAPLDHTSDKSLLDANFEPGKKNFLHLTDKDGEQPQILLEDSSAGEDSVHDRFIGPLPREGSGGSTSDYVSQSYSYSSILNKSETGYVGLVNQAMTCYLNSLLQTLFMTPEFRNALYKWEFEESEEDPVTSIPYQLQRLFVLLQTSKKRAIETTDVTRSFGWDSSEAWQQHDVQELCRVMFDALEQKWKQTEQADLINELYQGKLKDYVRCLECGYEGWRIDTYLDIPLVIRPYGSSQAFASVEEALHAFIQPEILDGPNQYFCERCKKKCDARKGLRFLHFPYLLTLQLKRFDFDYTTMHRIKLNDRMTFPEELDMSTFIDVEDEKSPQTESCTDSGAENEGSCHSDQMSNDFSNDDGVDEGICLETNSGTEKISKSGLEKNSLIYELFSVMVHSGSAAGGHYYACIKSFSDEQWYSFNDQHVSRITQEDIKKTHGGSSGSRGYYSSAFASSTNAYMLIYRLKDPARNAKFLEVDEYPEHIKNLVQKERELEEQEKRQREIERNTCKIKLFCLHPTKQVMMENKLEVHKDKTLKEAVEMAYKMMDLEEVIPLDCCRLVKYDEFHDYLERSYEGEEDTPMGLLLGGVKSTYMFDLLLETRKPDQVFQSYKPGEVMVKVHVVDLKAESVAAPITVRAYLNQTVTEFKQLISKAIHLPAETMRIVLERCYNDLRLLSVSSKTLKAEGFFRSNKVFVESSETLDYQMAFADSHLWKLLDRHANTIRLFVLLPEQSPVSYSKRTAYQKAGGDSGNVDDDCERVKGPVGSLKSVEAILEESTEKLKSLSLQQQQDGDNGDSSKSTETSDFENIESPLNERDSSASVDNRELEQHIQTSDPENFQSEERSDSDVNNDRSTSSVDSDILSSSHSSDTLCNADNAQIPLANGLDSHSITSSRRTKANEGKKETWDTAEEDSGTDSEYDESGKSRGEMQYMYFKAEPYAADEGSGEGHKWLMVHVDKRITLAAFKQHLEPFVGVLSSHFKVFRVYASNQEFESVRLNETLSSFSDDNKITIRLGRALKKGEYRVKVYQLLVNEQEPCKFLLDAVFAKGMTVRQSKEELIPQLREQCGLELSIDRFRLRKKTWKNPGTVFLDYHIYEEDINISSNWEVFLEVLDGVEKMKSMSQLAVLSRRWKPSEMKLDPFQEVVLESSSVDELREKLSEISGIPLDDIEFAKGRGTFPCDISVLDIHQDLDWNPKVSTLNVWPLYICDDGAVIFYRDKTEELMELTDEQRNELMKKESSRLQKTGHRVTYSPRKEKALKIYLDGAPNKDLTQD
Method in brief: as §1

USP48 = target: T3, USP48 (UniProt Q86UV5)
T3 sequence (whole entry): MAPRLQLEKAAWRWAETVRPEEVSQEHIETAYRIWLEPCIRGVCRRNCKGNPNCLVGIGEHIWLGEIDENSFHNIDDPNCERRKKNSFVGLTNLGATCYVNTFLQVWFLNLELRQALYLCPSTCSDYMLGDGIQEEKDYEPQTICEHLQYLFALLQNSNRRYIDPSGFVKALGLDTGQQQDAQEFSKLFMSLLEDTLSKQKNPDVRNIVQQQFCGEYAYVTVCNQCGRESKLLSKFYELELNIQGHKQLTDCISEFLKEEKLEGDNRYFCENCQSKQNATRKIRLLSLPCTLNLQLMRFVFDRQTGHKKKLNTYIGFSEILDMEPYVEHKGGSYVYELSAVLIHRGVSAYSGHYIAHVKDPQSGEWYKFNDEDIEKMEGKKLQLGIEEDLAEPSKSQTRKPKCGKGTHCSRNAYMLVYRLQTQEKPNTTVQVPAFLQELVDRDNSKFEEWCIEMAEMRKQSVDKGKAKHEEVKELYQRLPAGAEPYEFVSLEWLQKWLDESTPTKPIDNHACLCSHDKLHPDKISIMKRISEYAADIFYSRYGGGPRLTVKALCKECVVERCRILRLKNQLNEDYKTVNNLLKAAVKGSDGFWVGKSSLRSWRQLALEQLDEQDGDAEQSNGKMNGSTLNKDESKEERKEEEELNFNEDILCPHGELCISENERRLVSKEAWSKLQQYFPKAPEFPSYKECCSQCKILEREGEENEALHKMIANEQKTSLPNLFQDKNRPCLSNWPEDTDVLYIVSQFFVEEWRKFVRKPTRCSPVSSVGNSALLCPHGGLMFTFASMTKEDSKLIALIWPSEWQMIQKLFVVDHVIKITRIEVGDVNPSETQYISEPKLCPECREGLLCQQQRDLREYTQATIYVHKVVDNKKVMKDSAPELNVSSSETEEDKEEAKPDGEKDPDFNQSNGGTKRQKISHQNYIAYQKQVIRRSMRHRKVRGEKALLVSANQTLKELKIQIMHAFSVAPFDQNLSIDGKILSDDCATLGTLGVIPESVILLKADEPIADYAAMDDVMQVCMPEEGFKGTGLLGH
Method in brief: as §1

USP5 = target: T4, USP5 (UniProt P45974)
T4 sequence (whole entry): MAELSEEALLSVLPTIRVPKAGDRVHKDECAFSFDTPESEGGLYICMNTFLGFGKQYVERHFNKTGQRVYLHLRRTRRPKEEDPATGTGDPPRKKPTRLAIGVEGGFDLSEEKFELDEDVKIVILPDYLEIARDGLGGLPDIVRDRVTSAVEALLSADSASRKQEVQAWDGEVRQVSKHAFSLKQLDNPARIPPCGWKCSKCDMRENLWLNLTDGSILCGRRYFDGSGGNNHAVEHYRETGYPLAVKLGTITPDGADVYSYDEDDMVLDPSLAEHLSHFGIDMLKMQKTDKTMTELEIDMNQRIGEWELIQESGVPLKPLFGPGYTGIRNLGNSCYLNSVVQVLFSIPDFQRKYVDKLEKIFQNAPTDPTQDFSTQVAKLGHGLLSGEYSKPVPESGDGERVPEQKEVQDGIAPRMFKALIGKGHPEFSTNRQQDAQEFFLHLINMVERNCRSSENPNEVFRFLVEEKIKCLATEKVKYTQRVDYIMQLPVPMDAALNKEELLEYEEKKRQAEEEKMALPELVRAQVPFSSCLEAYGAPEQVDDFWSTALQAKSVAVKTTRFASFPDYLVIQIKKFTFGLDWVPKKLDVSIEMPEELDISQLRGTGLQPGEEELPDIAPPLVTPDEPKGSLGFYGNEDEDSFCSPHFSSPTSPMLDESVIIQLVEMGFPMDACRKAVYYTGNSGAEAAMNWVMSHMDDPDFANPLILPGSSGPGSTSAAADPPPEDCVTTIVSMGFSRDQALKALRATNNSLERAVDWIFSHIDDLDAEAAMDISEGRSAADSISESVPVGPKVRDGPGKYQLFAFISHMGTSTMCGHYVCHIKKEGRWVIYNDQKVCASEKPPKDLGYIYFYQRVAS
Method in brief: as §1

USP54 = USP54 (UniProt Q70EL1)
Method in brief: as §1

USP7 = USP7 (UniProt Q93009)
Method in brief: as §1

USP8 = target: T5, USP8 (UniProt P40818)
T5 sequence (whole entry): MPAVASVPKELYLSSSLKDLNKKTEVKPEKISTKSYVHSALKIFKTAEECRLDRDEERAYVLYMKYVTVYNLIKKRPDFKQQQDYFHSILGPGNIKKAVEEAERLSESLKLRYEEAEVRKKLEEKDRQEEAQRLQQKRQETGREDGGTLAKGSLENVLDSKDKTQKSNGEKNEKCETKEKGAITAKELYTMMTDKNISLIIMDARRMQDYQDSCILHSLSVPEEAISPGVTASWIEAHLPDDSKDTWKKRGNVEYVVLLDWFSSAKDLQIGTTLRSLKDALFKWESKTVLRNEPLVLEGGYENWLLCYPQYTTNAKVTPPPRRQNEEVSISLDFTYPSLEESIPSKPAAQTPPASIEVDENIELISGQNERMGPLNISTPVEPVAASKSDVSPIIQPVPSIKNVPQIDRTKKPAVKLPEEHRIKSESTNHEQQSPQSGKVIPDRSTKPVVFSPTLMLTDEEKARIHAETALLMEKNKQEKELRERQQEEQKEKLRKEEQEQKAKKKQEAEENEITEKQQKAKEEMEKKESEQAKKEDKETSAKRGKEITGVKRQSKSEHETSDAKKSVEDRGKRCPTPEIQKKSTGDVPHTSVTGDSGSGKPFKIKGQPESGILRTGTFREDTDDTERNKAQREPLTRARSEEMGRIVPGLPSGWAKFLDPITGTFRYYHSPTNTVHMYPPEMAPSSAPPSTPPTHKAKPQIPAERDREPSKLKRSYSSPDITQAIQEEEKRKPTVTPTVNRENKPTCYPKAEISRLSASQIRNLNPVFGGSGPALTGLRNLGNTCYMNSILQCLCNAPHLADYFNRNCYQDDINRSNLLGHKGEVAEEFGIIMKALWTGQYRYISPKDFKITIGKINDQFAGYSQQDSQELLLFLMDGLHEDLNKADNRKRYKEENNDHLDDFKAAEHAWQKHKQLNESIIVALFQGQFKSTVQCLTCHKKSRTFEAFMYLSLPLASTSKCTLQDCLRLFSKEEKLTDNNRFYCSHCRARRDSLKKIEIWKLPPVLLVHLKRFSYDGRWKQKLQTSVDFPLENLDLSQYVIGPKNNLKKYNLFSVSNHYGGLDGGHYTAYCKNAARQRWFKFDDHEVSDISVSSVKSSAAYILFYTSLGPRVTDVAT
Method in brief: as §1

Measured: log2 ratio of Biotin-Ahx-Ub-VS probe labelling

Sequence of USP46 (P62068 whole entry): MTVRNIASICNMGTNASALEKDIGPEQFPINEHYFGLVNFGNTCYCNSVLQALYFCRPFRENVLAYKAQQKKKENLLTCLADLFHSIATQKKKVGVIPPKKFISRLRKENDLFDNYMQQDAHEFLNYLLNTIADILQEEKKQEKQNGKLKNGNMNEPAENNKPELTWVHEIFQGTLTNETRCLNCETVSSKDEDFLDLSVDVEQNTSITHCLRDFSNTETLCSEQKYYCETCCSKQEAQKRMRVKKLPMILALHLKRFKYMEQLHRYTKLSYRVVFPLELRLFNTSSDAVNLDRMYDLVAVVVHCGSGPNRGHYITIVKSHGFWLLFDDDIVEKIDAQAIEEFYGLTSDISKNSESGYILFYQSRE
Sequence of USP54 (Q70EL1 whole entry): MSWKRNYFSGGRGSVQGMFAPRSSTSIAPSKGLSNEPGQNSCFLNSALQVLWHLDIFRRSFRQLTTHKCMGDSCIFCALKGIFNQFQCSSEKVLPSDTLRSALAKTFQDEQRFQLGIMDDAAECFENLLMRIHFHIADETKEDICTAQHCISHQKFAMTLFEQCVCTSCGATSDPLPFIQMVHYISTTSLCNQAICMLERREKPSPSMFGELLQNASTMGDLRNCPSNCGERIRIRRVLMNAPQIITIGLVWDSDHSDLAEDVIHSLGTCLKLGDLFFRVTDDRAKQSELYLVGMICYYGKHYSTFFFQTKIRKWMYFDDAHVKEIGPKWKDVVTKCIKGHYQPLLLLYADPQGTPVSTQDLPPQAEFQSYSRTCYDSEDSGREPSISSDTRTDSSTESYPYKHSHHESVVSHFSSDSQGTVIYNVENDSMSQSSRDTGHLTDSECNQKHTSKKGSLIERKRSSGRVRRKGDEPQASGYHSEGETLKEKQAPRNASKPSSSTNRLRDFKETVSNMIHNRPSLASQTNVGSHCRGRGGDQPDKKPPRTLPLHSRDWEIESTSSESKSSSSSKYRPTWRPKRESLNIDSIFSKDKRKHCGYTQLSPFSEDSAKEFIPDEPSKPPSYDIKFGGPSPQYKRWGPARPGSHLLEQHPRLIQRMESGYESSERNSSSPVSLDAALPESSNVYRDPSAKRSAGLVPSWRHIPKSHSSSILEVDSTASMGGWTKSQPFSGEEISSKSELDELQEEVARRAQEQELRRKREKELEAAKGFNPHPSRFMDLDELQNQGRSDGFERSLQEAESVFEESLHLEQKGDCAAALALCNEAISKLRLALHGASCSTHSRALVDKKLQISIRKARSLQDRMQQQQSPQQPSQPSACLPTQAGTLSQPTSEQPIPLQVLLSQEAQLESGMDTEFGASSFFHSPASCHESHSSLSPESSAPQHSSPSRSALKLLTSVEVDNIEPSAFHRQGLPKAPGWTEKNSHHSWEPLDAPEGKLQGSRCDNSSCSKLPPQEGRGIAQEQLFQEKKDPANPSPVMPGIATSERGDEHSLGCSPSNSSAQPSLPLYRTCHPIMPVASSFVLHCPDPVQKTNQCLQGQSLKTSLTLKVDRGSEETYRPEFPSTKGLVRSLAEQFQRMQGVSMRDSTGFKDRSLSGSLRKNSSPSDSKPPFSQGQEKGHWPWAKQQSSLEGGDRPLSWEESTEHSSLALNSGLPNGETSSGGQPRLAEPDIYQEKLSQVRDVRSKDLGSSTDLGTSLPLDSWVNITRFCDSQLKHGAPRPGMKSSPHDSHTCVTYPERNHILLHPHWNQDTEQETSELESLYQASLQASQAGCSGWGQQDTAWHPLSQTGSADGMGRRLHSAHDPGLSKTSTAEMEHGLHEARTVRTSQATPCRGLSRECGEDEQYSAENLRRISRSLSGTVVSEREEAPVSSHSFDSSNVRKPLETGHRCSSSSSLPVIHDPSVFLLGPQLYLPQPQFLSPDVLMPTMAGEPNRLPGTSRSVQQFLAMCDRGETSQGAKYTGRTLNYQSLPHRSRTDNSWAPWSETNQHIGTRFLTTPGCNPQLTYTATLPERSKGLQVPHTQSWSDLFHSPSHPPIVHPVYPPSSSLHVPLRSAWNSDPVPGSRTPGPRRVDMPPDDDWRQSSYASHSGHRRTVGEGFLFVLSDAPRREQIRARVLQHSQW
Sequence of USP7 (Q93009 whole entry, looked up): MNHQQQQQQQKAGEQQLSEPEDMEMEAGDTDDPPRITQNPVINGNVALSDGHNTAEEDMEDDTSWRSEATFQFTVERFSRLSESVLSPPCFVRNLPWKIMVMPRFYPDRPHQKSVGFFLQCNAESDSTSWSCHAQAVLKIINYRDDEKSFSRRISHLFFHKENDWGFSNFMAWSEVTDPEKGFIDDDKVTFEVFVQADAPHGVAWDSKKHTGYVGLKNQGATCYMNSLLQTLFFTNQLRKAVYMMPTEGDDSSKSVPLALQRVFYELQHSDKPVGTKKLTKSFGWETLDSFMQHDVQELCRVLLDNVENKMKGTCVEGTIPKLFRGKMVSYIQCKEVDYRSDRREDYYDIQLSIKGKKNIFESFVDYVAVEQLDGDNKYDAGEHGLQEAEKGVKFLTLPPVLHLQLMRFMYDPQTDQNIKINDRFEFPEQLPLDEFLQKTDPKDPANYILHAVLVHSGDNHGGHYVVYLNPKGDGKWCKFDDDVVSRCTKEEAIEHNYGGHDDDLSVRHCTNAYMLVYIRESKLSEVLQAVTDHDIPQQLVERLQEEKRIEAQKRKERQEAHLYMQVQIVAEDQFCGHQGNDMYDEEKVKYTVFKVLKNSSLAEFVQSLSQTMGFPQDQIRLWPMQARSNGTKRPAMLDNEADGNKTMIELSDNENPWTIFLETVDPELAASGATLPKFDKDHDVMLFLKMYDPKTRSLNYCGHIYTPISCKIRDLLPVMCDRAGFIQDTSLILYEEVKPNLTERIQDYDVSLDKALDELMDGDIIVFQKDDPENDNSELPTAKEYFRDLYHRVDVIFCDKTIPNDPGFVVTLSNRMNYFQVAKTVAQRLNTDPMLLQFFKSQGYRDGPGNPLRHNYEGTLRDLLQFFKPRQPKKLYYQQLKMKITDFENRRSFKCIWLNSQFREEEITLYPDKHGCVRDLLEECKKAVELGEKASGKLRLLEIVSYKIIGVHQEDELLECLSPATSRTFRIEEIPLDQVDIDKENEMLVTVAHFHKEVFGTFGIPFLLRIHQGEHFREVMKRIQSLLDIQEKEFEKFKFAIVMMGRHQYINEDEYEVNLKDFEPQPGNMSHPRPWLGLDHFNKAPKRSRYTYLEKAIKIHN

O=C(CCl)Nc1ccc(N2CCCC2=O)cc1
inactive: USP42 -0.131 | USP46 0.132 | USP47 0.214 | USP48 -0.192 | USP5 -0.0866 | USP54 0.313 | USP7 -0.0242 | USP8 0.198
